Results as given in PubChem BioAssay AID624491 (Broad Institute, 2012).
Hit rate of the full screen: of about 1,800 compounds, about 1,400 (78%) were called active. Inconclusive results (about 2%) are left out.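 The calls were made as follows: active = fitted curve crossing a set activation limit at or below the highest valid dose tested; inconclusive = flat fit at 30 to 70% activation, or poor fit; inactive = the rest, including signal decreases.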 So high a share suggests a set chosen from earlier hits. These entries were drawn from the full list. Entries with a potency or affinity are not part of this list.

Assay: blockers of NLG process in reporter cells – D54 ERlucT cells, luminescence, cherry-picks, dose response (AID 624491);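 also: signal gain reflects blocked N-linked glycosylation of a luciferase reporter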
Conditions: D54 ERlucT glycosylation luciferase reporter, 24 h, 100% = twice neutral-control luminescence; series mostly up to 19.5 µM; activation (NLG inhibition): at the top concentration

Activation (NLG inhibition), inactive:
CC[C@@H]1CC=C[C@H]2[C@H]1C(=O)N(Cc1ccccc1)[C@H]2c1ccoc1 22.8%
c1ccc2[nH]c3cc4ncnc4cc3nc2c1 3.68%
NS(=O)(=O)c1ccc(N=Nc2c(O)[nH]c3ccc(Br)cc23)cc1 26.4%
COc1ccc(CN(C)c2ncnc3sccc23)c(OC)c1OC 29.3%
CCc1ccccc1NC(=O)Cn1nnc(C(=O)NCc2cccs2)c1N 22.7% [at 5 µM]
COc1ccc(C(=O)/C=C/c2ccccc2F)c(OC(=O)c2ccc([N+](=O)[O-])cc2)c1 23%
O=C(NCc1ccc2c(c1)OCO2)c1cc([N+](=O)[O-])ccc1N1CCOCC1 -15.2%
CC1=C[C@@H](C)[C@@H](c2ccc(C(F)(F)F)cc2)OC1=O 31.7%
O=C(COc1ccc2c(-c3ccccc3)cc(=O)oc2c1)N[C@@H](Cc1c[nH]c2ccc(O)cc12)C(=O)O 18.2%
COc1ccc2c(c1)c1ccc3c(c1n2C)C(=O)C=CC3=O 31.4%
COc1cc2c(cc1OC)C(c1ccccc1)N(C(=O)CCl)CC2 (centres undefined) -90.9%
COc1ccc(CC(=O)NCc2ccccc2)cc1 49%
COc1ccc(NS(=O)(=O)c2cc(NC(=O)c3nn(C)c(=O)c4ccccc34)ccc2OC)cc1 39.3%
COc1cc2nc(NC(=O)c3ccccc3)sc(=O)c2cc1OC -2.97%
COc1ccc(C(=O)c2sc(Nc3ccccc3)nc2N)cc1OC 26%
COc1ccccc1N(C)S(=O)(=O)c1ccc(C(=O)OCC(=O)N2CCC2)cc1 37.2%
CC1CN(C(=O)c2cc(-c3ccc(Cl)s3)nc3ccccc23)CC(C)O1 (centres undefined) 114%
O=C(c1cc(-c2cccs2)nc2ccccc12)N1CCN(c2ccccc2)CC1 30.5%
O=C(N/N=C/c1ccc2c(c1)OCO2)c1sc2cc(Cl)ccc2c1Cl 31.9%
Oc1[nH]c(N=C2N=c3ccccc3=N2)c2ccccc12 623%
COc1cc(/C=C2/C(=O)N(C)C(=S)N2C)ccc1OCc1cccc(F)c1 7.41%
C(=N\Nc1nc2ccccc2[nH]1)/c1c[nH]c2ccccc12 22%
O=C(c1cccc([N+](=O)[O-])c1)N1CCN(c2cccc(Cl)c2)CC1 32.1%
CCOC(=O)N1CCN(C(=O)c2cccc(N3C(=O)NC4CC3(C)Oc3ccc(Cl)cc34)c2)CC1 (centres undefined) 46.9%
CCOc1ccc(C(=O)Nc2cc(-c3nc4ccccc4[nH]3)ccc2Cl)cc1[N+](=O)[O-] 22.3%
Cc1c(Cl)ccc2c(C(=O)Nc3cc(C(C)(C)C)on3)cc(-c3ccccn3)nc12 85.9%
O=C1COc2ccc(C(=O)/C=C/c3ccccc3)cc2N1 22.8%
O=C(Cc1ccc(Cl)cc1)Nc1ccccc1N1CCN(C(=O)c2ccccc2)CC1 74%
COc1ccc(N2CC(C(=O)Nc3cc(C(F)(F)F)ccc3N3CCCC3)CC2=O)c(OC)c1 (centres undefined) 60.1%
